Reference: PubChem BioAssay AID1159580 (chemical genetic matrix, 2015)
Several values for one entry are separate records, joined by “and”; a condition that tells them apart may be missing. Identical values can stand only once. The whole screen tested about 5,500 compounds, of which about 2,000 (36%) were called active. Another 18% or so got no clear call; they are omitted. Cut-off read from the data, not from the text of the source: active = normalized growth mostly below about 0.91 (no sharp cut-off); inconclusive = no clear call, values can overlap the other calls; inactive = mostly above about 0.92. Some of the results follow.

Test: chemical genetic growth profiling, strain panel (AID 1159580);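 note: tested at 20 µM; growth read once vehicle control cultures reached saturation at 30 °C; 1 = growth at the plate median or of vehicle wells; lower values mean less growth of the strain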
Settings: S. cerevisiae deletion strains, growth OD

Measured: normalized growth

OCCN1C[C@@H](O)[C@@H](O)C(O)C1CO (stereo partly specified)
inactive: locus YAL013W, strain DEP1, hits give low values 1.02 | locus YAL021C, strain ccr4, hits give low values 0.993 | locus YAL026C, strain drs2, hits give low values 1.02 | locus YAL030W, strain snc1, hits give low values 0.999 | locus YBL061C, strain skt5, hits give low values 1.01 | locus YBR009C, strain hhf1, hits give low values 1 | locus YBR021W, strain FUR4, hits give low values 1.01 | locus YBR023C, strain chs3, hits give low values 1 | locus YBR171W, strain sec66, hits give low values 1.01 | locus YBR229C, strain ROT2, hits give low values 1.02 | locus YBR231C, strain swc5, hits give low values 1.01 | locus YBR279W, strain paf1, hits give low values 1.01 | locus YCL011C, strain gbp2, hits give low values 0.996 | locus YCL016C, strain dcc1, hits give low values 0.993 | locus YCL029C, strain bik1, hits give low values 1 | locus YCL069W, strain vba3, hits give low values 0.991 | locus YCR088W, strain abp1, hits give low values 0.997 | locus YDL005C, strain med2, hits give low values 1.01 | locus YDL035C, strain GPR1, hits give low values 1.01 | locus YDL040C, strain nat1, hits give low values 1 | locus YDL074C, strain BRE1, hits give low values 1.03 | locus YDL101C, strain DUN1, hits give low values 1.01 | locus YDL134C, strain PPH21, hits give low values 1.02 | locus YDL185W, strain tfp1, hits give low values 0.994 | locus YDL192W, strain arf1, hits give low values 1 | locus YDR001C, strain nth1, hits give low values 1 | locus YDR069C, strain doa4, hits give low values 1.01 | locus YDR101C, strain arx1, hits give low values 1.01 | locus YDR137W, strain rgp1, hits give low values 1.01 | locus YDR150W, strain NUM1, hits give low values 1.02 | locus YDR159W, strain sac3, hits give low values 1.01 | locus YDR162C, strain NBP2, hits give low values 1.01 | locus YDR195W, strain ref2 0.992 | locus YDR297W, strain sur2, hits give low values 1.01 | locus YDR318W, strain mcm21, hits give low values 1 | locus YDR334W, strain swr1, hits give low values 1.01 | locus YDR335W, strain msn5, hits give low values 0.992 | locus YDR388W, hits give low values 1 | locus YDR392W, strain spt3, hits give low values 0.989 | locus YDR502C, strain sam2, hits give low values 1 | locus YEL003W, strain gim4, hits give low values 1.01 | locus YEL037C, strain rad23, hits give low values 1 | locus YEL061C, strain CIN8 (second series), hits give low values 0.989 | locus YEL061C, strain CIN8, hits give low values 1.02 | locus YER015W, strain faa2, hits give low values 1.01 | locus YER016W, strain bim1, hits give low values 0.983 | locus YER110C, hits give low values 0.993 | locus YER111C, strain swi4, hits give low values 1.02 | locus YER155C, strain BEM2 (second series), hits give low values 1.01 | locus YER155C, strain BEM2, hits give low values 1.01 | locus YER167W, strain BCK2, hits give low values 1.02 | locus YFR010W, strain ubp6, hits give low values 1.01 | locus YGL078C, strain dbp3, hits give low values 1.01 | locus YGL086W, strain mad1, hits give low values 1 | locus YGL167C, strain pmr1, hits give low values 1.01 | locus YGL173C, strain kem1, hits give low values 1.02 | locus YGL227W, strain vid30, hits give low values 1.01 | locus YGL240W, strain doc1, hits give low values 1.01 | locus YGL248W, strain PDE1, hits give low values 1.01 | locus YGL253W, strain hxk2, hits give low values 1 | locus YGR078C, strain PAC10, hits give low values 1.04 | locus YGR135W, strain pre9, hits give low values 1 | locus YGR229C, strain SMI1, hits give low values 1.02 | locus YGR252W, strain gcn5, hits give low values 0.969 | locus YHR013C, strain ard1, hits give low values 0.988 | locus YHR027C, strain rpn1, hits give low values 1.01 | locus YHR030C, strain SLT2, hits give low values 1.02 and 1.01 | locus YHR079C, strain IRE1 (second series), hits give low values 1.01 | locus YHR079C, strain IRE1, hits give low values 1 | locus YHR094C, strain hxt1, hits give low values 1.01 | locus YHR129C, strain ARP1, hits give low values 1.01 | locus YHR142W, strain chs7, hits give low values 0.984 | locus YHR200W, strain rpn10, hits give low values 1 | locus YIL066C, strain RNR3, hits give low values 1.02 | locus YIL073C, strain SPO22, hits give low values 1.03 | locus YIL125W, strain kgd1, hits give low values 1 | locus YIR030C, strain dcg1, hits give low values 1.01 | locus YJL092W, strain hpr5, hits give low values 1 | locus YJL095W, strain BCK1 (second series), hits give low values 1.01 | locus YJL095W, strain BCK1, hits give low values 1.02 and 1.01 | locus YJL115W, strain asf1, hits give low values 1.02 | locus YJL129C, strain trk1, hits give low values 0.997 | locus YJL134W, strain LCB3, hits give low values 1.01 | locus YJL154C, strain vps35, hits give low values 0.994 | locus YJL164C, strain tpk1, hits give low values 0.996 | locus YJL166W, strain qcr8, hits give low values 1.01 | locus YJL168C, strain set2, hits give low values 1 | locus YJL187C, strain SWE1 (second series), hits give low values 1.02 | locus YJR043C, strain POL32, hits give low values 1 | locus YJR066W, strain TOR1, hits give low values 0.962 | locus YJR075W, strain HOC1, hits give low values 1.01
